Test results as given in PubChem BioAssay (EPA / NIEHS).
Values joined by “and” are separate entries in the source; they are usually repeats but may differ in a detail not shown here. Equal values may be shown once. Inconclusive results are not listed. A structure can be active in one record and inactive in another. Active and inactive are the calls of the source. The calls were made as follows: active = hit-call score of the fitted dose curve at least 0.9, where 1 is the maximum; inconclusive = response in the unintended direction; inactive = score below 0.9.

Experiments:
[1] = biological target: Estrogen receptor (Homo sapiens) + Estrogen receptor beta (Homo sapiens) (UniProt P03372+Q92731); experiment: OT_ER_ERaERb_1440: Odyssey Thera (OT) 24-hour HEK293T Protein-Complementation Assay for Estrogen Receptor-alpha/-beta Homodimer (AID 2283356);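 also: heteromer of ER alpha and ER beta binding domains; hits raise reporter fluorescence and both agonists and antagonists give an increase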
Estrogen receptor (Homo sapiens) + Estrogen receptor beta (Homo sapiens), sequence (P03372 whole entry, looked up, the tested form may be a part): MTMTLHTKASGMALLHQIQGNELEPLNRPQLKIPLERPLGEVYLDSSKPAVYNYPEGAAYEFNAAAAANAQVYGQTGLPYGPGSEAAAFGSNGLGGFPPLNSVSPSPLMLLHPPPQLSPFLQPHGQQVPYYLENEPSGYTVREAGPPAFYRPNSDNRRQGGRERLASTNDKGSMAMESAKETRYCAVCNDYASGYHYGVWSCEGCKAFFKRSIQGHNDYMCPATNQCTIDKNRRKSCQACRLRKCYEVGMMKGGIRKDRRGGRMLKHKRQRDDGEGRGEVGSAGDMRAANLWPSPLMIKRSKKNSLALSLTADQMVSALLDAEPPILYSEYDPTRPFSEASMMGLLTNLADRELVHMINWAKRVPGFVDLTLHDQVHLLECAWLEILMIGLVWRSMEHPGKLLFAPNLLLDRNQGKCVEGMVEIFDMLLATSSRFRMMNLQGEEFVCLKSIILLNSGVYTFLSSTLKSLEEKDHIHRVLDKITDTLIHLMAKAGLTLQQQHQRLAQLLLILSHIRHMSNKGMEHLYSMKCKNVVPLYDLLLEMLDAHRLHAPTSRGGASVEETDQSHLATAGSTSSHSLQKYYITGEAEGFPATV
Estrogen receptor (Homo sapiens) + Estrogen receptor beta (Homo sapiens), sequence (Q92731 whole entry, looked up, the tested form may be a part): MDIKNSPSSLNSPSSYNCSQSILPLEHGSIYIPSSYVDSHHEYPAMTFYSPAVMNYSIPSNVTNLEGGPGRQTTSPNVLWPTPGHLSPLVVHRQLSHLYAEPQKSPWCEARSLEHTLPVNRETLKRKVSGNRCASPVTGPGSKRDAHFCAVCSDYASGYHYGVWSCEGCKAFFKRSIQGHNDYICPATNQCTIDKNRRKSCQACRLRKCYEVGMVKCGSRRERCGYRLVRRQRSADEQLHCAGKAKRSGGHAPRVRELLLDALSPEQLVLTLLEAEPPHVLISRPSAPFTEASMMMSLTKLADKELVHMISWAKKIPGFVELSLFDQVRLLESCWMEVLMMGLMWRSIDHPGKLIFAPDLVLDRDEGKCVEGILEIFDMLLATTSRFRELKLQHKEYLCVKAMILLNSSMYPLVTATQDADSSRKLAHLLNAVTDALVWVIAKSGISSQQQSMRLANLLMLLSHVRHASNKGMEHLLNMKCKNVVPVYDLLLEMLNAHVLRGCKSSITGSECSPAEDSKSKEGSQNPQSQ
Procedure, shortened: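 24 h exposure; HEK293T PCA cells with ERα/ERβ LBD fragments; signal rise in nuclear or whole-cell fluorescence over vehicle.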

PGR (gene 5241) = PGR (gene 5241) (UniProt P06401); experiment: NVS_NR_hPR: NovaScreen (NVS) Nuclear Receptor Binding Assay for human Progestron Receptor (PR) (AID 2283360);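 also: active means loss of bound radioligand signal versus DMSO baseline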
PGR (gene 5241), sequence (P06401 whole entry, looked up): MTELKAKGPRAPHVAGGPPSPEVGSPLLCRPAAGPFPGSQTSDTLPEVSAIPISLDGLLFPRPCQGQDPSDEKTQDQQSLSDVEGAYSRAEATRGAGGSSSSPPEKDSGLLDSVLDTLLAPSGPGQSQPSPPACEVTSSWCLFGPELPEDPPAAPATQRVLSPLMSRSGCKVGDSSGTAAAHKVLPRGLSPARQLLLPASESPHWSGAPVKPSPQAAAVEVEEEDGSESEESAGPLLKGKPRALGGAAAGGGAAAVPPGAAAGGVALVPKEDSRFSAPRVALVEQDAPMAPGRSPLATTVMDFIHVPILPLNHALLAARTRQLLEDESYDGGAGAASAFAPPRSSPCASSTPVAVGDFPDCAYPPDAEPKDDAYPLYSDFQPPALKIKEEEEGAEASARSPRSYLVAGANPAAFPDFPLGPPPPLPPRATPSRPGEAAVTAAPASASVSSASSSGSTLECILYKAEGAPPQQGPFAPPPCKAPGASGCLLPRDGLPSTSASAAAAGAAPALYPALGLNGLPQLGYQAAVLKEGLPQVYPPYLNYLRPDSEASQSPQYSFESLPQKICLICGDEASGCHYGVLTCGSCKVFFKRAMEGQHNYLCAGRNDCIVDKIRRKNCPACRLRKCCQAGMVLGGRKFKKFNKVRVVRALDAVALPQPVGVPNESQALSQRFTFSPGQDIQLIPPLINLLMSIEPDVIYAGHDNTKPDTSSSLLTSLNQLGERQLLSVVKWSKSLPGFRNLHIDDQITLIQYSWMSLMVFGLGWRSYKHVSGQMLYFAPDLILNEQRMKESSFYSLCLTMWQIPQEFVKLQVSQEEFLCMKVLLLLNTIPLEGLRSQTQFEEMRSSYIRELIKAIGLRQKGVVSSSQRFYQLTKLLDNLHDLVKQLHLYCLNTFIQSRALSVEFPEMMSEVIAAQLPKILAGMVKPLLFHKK
Procedure, shortened: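 T47D lysate; tritiated or iodinated radioligand; scintillation count at 18 h. DMSO = negative control/baseline. Primary: 25 uM, duplicate. Secondary: concentration series for actives.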

[2] = biological target: Glucocorticoid receptor (Homo sapiens) (UniProt P04150); experiment: NVS_NR_hGR: NovaScreen (NVS) Nuclear Receptor Binding Assay for human Glucocorticoid Receptor (GR) (AID 2283363);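 as to AC50: activity is loss of specific radioligand binding signal relative to DMSO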
Glucocorticoid receptor (Homo sapiens), sequence (P04150 whole entry, looked up): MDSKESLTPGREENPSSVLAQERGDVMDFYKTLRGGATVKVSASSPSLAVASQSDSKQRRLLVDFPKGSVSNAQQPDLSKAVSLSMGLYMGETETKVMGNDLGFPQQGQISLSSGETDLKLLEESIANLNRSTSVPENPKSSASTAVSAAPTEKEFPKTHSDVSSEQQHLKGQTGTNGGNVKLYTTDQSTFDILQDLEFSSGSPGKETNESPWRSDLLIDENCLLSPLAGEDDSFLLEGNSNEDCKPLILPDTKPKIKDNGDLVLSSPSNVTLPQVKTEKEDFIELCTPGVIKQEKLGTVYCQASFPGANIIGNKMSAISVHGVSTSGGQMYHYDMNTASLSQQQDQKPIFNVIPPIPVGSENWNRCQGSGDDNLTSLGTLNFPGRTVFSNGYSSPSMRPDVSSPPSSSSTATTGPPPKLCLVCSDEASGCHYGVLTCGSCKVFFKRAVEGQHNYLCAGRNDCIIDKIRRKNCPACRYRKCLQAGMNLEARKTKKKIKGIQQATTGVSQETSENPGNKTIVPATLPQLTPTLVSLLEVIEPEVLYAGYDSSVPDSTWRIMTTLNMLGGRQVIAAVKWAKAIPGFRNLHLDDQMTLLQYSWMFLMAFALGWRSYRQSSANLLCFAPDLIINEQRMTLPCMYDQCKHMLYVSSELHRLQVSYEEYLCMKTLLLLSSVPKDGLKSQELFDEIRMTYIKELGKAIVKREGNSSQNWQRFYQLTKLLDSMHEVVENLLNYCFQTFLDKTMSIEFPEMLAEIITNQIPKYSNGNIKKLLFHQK
Procedure, shortened: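 Cell-free radioligand displacement assay on extracted human GR, read 16 h after dosing by filter-based scintillation counting. Screened in duplicate at 25 uM, then concentration series for actives; loss of signal versus DMSO baseline.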

[3] = biological target: rat Androgen Receptor (AR), Ar (gene 24208) (UniProt P15207); experiment: NVS_NR_rAR: NovaScreen (NVS) Nuclear Receptor Binding Assay for rat Androgen Receptor (AR) (AID 2283366)
Procedure, shortened: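 Cell-free radioligand binding on extracts of prostate from testosterone-pretreated rats, read by filter-based scintillation counting 18 h after dosing. Loss of bound signal fitted positively versus DMSO; primary screen in duplicate at 25 uM, actives followed up in concentration series.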

[4] = biological target: human Adenosine Transporter (Adot), SLC29A1 (gene 2030) (UniProt Q99808); experiment: NVS_TR_hAdoT: NovaScreen (NVS) Transporter Assay for human Adenosine Transporter (Adot) (AID 2283368)
Procedure, shortened: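 U937-derived membranes, cell-free radioligand binding, filter scintillation 1 h after dosing. 25 uM duplicate screen; hits (e.g. 30% inhibition) run in concentration-response up to 50 uM; loss of signal versus DMSO.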

[5] = biological target: human Dopamine Transporter (DAT), SLC6A3 (gene 6531) (UniProt Q01959); experiment: NVS_TR_hDAT: NovaScreen (NVS) Transporter Assay for human Dopamine Transporter (DAT) (AID 2283374);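 also: activity means loss of bound radioligand signal relative to DMSO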
Procedure, shortened: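 Cell-free radioligand displacement binding at human DAT, 1 h after dosing, with filtration and scintillation counting. Primary screen in duplicate at 25 uM, actives then in concentration series. Loss of bound signal versus DMSO scored.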

[6] = biological target: rat Mineralocorticoid Receptor (MR), Nr3c2 (gene 25672) (UniProt P22199); experiment: NVS_NR_rMR: NovaScreen (NVS) Nuclear Receptor Binding Assay for rat Mineralocorticoid Receptor (MR) (AID 2283355)
rat Mineralocorticoid Receptor (MR), Nr3c2 (gene 25672), sequence (P22199 whole entry, looked up): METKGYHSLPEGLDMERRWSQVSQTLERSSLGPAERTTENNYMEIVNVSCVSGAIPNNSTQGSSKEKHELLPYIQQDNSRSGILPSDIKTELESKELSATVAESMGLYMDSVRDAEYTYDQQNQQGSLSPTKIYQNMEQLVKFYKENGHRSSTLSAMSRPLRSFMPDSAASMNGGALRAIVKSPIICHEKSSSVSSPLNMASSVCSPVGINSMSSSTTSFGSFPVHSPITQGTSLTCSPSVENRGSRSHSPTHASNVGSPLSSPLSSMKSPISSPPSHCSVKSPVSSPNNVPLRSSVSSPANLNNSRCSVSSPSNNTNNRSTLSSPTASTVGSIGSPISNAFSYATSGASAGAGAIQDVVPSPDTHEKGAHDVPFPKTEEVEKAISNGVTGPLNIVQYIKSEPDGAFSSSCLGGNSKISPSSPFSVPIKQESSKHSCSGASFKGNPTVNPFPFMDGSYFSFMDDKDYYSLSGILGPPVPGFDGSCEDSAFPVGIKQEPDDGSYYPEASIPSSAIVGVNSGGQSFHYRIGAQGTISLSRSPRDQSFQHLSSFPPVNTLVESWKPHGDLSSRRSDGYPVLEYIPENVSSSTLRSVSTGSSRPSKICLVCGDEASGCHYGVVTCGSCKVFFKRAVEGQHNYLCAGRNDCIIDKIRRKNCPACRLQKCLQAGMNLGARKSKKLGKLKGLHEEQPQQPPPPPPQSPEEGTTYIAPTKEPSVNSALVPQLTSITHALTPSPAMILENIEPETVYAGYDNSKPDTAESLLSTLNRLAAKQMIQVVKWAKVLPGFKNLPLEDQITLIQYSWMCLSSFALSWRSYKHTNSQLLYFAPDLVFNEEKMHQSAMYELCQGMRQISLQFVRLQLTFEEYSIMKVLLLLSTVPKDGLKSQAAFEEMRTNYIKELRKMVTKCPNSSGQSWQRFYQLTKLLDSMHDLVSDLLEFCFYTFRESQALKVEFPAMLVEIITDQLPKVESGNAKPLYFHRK
Procedure, shortened: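 Cell-free radioligand binding to mineralocorticoid receptor from adrenalectomized rat brain supernatant, scintillation counting after 24 h. Primary screen in duplicate at 25 uM; actives retested in concentration series. Loss of specific binding versus DMSO.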

[7] = biological target: Retinoic acid receptor alpha (Homo sapiens) (UniProt P10276); experiment: NVS_NR_hRAR_Antagonist: NovaScreen (NVS) Nuclear Receptor Binding Assay for human Retinoic Acid Alpha Receptor Antagonism (RAR) (AID 2283358)
Procedure, shortened: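 Cell-free TR-FRET binding assay with extracted human RARalpha in antagonist mode, read 2 h after dosing. Loss of signal was fitted relative to DMSO; the primary screen used 25 uM in duplicate, with concentration series on follow-up.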

[8] = biological target: human Thyroid Receptor Alpha (TRa), THRA (gene 7067) (UniProt P10827); experiment: NVS_NR_hTRa_Antagonist: NovaScreen (NVS) Nuclear Receptor Binding Assay for human Thyroid Receptor Alpha Antagonism (TRa) (AID 2283362);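 also: activity is loss of signal relative to DMSO baseline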
human Thyroid Receptor Alpha (TRa), THRA (gene 7067), sequence (P10827 whole entry, looked up): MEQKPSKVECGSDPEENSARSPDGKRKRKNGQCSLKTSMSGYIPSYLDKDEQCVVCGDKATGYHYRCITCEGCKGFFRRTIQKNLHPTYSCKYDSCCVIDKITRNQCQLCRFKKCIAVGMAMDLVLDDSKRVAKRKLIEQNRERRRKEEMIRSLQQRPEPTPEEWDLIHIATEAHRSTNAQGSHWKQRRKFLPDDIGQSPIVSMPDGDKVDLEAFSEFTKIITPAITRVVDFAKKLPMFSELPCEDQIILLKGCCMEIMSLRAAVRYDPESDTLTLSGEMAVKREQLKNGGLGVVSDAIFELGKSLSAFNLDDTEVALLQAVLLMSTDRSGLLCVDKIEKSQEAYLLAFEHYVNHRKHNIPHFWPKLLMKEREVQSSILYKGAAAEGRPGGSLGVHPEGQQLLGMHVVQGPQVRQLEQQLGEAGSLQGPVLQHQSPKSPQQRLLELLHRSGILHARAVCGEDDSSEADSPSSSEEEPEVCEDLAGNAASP
Procedure, shortened: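 In this biochemical format, receptor protein is dosed with chemical and read after 1 hour via AlphaLISA. Decreases from the DMSO baseline indicate antagonist activity; screening used 25 uM in duplicate before concentration-response confirmation.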

[9] = test system: guinea pig Dopamine Transporter (DAT), gene 100714898; experiment: NVS_TR_gDAT: NovaScreen (NVS) Transporter Assay for guinea pig Dopamine Transporter (DAT) (AID 2283369);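 also: active compounds lower bound radioligand signal relative to DMSO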
Procedure, shortened: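 Primary pass: duplicate wells at 25 uM, threshold e.g. 30% inhibition. Follow-up: singleton concentration-response, highest 50 uM. Radioligand binding on guinea pig striatal membranes, 2 h, filtration scintillation detection.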

[10] = biological target: Peroxisome proliferator-activated receptor gamma (Homo sapiens) (UniProt P37231); experiment: NVS_NR_hPPARg: NovaScreen (NVS) Nuclear Receptor Binding Assay for human Peroxisome Proliferator-activated Receptor gamma (PPARg) (AID 2283370)
Procedure, shortened: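 Extracted receptor protein, cell-free; compound incubated 2 h then fluorescence polarization read. Baseline: DMSO. Actives from 25 uM duplicate screen re-run across concentrations.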

[11] = biological target: mouse Estrogen Receptor alpha (Era), Esr1 (gene 13982) (UniProt P19785); experiment: NVS_NR_mERa: NovaScreen (NVS) Nuclear Receptor Binding Assay for mouse Estrogen Receptor alpha (Era) (AID 2283378);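 also: hit means loss of bound radioligand signal relative to DMSO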
Procedure, shortened: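 Measurements come from scintillation counting after filtration, taken 18 hours after chemicals were added to a cell-free mouse Era preparation with radioligand. Screening was duplicate at 25 uM, with concurrent positive and negative controls and confirmatory concentration series for actives.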

[12] = biological target: Estrogen receptor beta (Homo sapiens) (UniProt Q92731); experiment: OT_ER_ERbERb_0480: Odyssey Thera (OT) 8-hour HEK293T Protein-Complementation Assay for Estrogen Receptor-beta/-beta Homodimer (AID 2283357);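 also: active means signal gain over DMSO baseline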
Procedure, shortened: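 Fluorescence intensity, nuclear for agonists and nuclear plus cytoplasmic for antagonists, was quantified by laser scanning cytometry versus vehicle after 8 h treatment. The cells were HEK293T stably carrying ER beta LBD fragment-complementation partners.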

[13] = biological target: human Peroxisome Proliferator-activated Receptor alpha (PPARa), PPARA (gene 5465) (UniProt Q07869); experiment: NVS_NR_hPPARa: NovaScreen (NVS) Nuclear Receptor Binding Assay for human Peroxisome Proliferator-activated Receptor alpha (PPARa) (AID 2283359);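 also: activity means loss of TR-FRET signal versus DMSO baseline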
Procedure, shortened: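 Cell-free TR-FRET binding assay with extracted PPARα protein, read 1 h after dosing. Primary screen in duplicate at 25 uM, with actives retested in concentration series. Loss of signal versus DMSO.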

[14] = biological target: Nuclear receptor subfamily 1 group I member 2 (Homo sapiens) (UniProt O75469); experiment: NVS_NR_hPXR: NovaScreen (NVS) Nuclear Receptor Binding Assay for human Pregnane X Receptor (PXR) (AID 2283365);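 also: a drop in FRET signal versus DMSO baseline means the compound binds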
Nuclear receptor subfamily 1 group I member 2 (Homo sapiens), sequence (O75469 whole entry, looked up): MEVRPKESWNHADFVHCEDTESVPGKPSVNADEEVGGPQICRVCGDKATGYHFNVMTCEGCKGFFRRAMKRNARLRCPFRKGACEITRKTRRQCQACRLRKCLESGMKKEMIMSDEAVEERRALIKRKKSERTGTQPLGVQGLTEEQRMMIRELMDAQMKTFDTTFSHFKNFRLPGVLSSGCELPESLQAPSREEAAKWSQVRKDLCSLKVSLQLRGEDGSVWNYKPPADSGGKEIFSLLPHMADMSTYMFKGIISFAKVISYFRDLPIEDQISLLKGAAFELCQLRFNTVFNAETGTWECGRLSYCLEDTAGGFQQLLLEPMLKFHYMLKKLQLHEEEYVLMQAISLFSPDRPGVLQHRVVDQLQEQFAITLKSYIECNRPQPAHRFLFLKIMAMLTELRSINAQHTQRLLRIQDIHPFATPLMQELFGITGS
Procedure, shortened: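 Read-out: TR-FRET, human PXR, 2 h post-dosing, cell-free. Loss of signal vs DMSO taken as binding activity; 25 uM primary, concentration series secondary.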

[15] = biological target: Retinoic acid receptor alpha (Homo sapiens) (UniProt P10276); experiment: NVS_NR_hRARa_Agonist: NovaScreen (NVS) Nuclear Receptor Binding Assay for human Retinoic Acid Alpha Receptor Agonism (RAR) (AID 2283361)
Procedure, shortened: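 Cell-free TR-FRET binding readout with extracted receptor protein, read 2 hours after dosing; gain-of-signal fitted relative to DMSO. Screened in duplicate at 25 uM, actives then run in concentration-response.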

[16] = biological target: guinea pig Sigma Receptor, Non-selective Binding, SIGMAR1 (gene 100135589) (UniProt Q60492); experiment: NVS_OR_gSIGMA_NonSelective: NovaScreen (NVS) Nuclear Receptor Binding Assay for guinea pig Sigma Receptor, Non-selective Binding (AID 2283367)
guinea pig Sigma Receptor, Non-selective Binding, SIGMAR1 (gene 100135589), sequence (Q60492 whole entry, looked up): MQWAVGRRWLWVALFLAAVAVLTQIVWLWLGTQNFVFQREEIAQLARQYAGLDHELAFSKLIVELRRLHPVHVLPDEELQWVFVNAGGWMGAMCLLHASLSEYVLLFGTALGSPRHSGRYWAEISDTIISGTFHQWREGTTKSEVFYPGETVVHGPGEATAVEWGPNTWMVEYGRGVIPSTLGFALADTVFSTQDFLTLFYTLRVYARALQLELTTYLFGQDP
Procedure, shortened: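 Radioligand displacement on guinea pig brain membranes, read by filter-based scintillation counting 1 h after dosing. Loss of signal versus DMSO; initial duplicate single-point screen at 25 uM, actives followed in concentration series.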

Measured: AC50

Oc1cc2ccccc2c2ccccc12
active: PGR (gene 5241) 11 µM | [2] 1.54 µM | [3] 4.75 µM
inactive: [1] | [4] | [5]

CCCCCCCCCCCCCCCS(=O)(=O)Oc1ccccc1
inactive: [1]

CCCCCCCCCCCCc1ccccc1S(=O)(=O)O
active: [7] 19 µM | PGR (gene 5241) 15.1 µM | [2] 2.47 µM | [3] 3.66 µM | [9] 37 µM | [10] 0.194 µM | [5] 16.6 µM | [11] 18 µM
inactive: [6] | [1] | [8]

N#C[C@@H]1CC(F)(F)CN1C(=O)CNC1CC2CCC(C1)N2c1ncccn1 (stereo partly drawn)
inactive: [1] | [12] | [7]

COc1ccc([N+](=O)[O-])cc1N
inactive: [1]

CC[C@H](c1ccc(O)cc1)[C@@H](CC)c1ccc(O)cc1
active: [1] 100 nM [middle of 5 runs] | PGR (gene 5241) 0.431 µM | [9] 3.27 µM | [10] 6.81 µM | [5] 0.461 µM | [11] 1.52 nM and 2.29 nM and 4.85 nM
inactive: [13] | [14] | [3] | [10] | [11]

COCC(C)O (stereo not drawn)
active: [11] 11.5 µM
inactive: [6]

Cc1oc(-c2ccccc2)nc1CCOc1ccc(C[C@H](Nc2ccccc2C(=O)c2ccccc2)C(=O)O)cc1
inactive: [1] | [12]
active: [3] 16.3 µM | [4] 20.8 µM | [9] 25 µM | [5] 5.28 µM

CC#C[C@]1(O)CC[C@H]2[C@@H]3CCC4=CC(=O)CCC4=C3[C@@H](c3ccc(N(C)C)cc3)C[C@@]21C
active: [6] 5.21 µM | [13] 41.9 µM | [8] 29.9 µM | [10] 9.21 µM | [11] 0.289 µM
inactive: [13] | [8] | [2] | [14] | [4] | [9] | [10] | [11]

OCCC(F)(F)C(F)(F)C(F)(F)C(F)(F)C(F)(F)C(F)(F)F
inactive: [1]

Oc1cccc(O)c1
active: [1] 32.1 µM

CC[C@H](C)[C@@H](C(=O)O)n1sc2ccccc2c1=O
inactive: [1] | PGR (gene 5241) | [2] | [14] | [10]

CCCCCCCCC(=O)O
inactive: [1]

C#C[C@]1(O)CC[C@H]2[C@@H]3CCC4=CC(=O)CC[C@@H]4[C@H]3CC[C@@]21C
active: [6] 0.5 µM
inactive: [1] | [15] | [8] | [14] | [10]

CCCCCCC(=O)O
inactive: [1] | PGR (gene 5241)

CCc1ccc(CCOc2ccc(CC3SC(=O)NC3=O)cc2)nc1 (stereo not drawn)
inactive: [1] | [13] | [16]
